# Test results published in PubChem BioAssay (NCATS).
# Records with an inconclusive call do not appear. Active and inactive are the calls of the source. Calls come from the whole dose curve; as a rule, active = well fitted inhibition curve with a large enough effect; inconclusive = small, poorly fitted or top-dose-only effect; inactive = flat fitted curve, though single readings scatter. Where a SMILES comes first, the peptide text is derived from it. Bridges are numbered along the chain shown (N, C = ends). [ ]: non-standard residue; d: D form. NMeY = CN[CH](Cc1ccc(O)cc1)C(=O)O
# Test system: NIH3T3
# Assay: Cytotoxic Profiling of Annotated Libraries Using Quantitative High-Throughput Screening (AID 1296008); note: nearly all actives have a fitted effect of over 60% in size
# Details: Five cell lines viability, CellTiter-Glo ATP luminescence, 48-72 h; max response: hits give low values
# In short: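 Cytotoxicity was measured as CellTiter-Glo ATP luminescence, read after 10 min at room temperature. Compound treatment of the cells lasted 48 or 72 hr at 37 degrees Celsius in a qHTS format.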
# % is set by controls: 0 for no effect and ±100 for the full control effect; potency is the fitted concentration of half-maximal effect.
SMILES,max response,Potency,outcome
COc1cc2c(c(OC)c1CC=C(C)C)C[C@H](c1ccc(O)cc1O)CO2,0.487% (inactive),–,–
COc1cc(OC)c(/C=C/S(=O)(=O)Cc2ccc(OC)c(NCC(=O)O)c2)c(OC)c1,–,146 nM (active),–
COc1c2cc(c(O)c1OC)-c1cc(ccc1O)CCC(O)CCCC2 (centres undefined),-1.69% (inactive),–,–
COc1ccc([C@@]2(O)c3c(ccc(CC=C(C)C)c3O)NC(=O)[C@@H]2OC)cc1,4.4% (inactive),–,–
C[C@@H]1CC[C@]2(C(=O)O[C@@H]3O[C@H](CO)[C@@H](O)[C@H](O)[C@H]3O)CC[C@]3(C)C(=CCC4[C@@]5(C)C[C@@H](O)[C@H](O)[C@](C)(C(=O)O)C5CC[C@]43C)[C@@H]2[C@]1(C)O (some centres undefined),0.619% (inactive),–,–
COc1ccc(-c2cnc3ccc(NCc4ccc(S(N)(=O)=O)cc4)nn23)cc1OC,-14% (inactive),–,–
C[C@@]12CC[C@@H]3[C@@](CC[C@H]4[C@@]3(C)CCC[C@@]4(C)C(=O)O)(CC1=O)C2,-5.17% (inactive),–,–
C=C(C(=O)O)C1CCC2(C)CCCC(C)(O)C2C1 (centres undefined),–,–,inactive
CC1=CC(=O)CC(C)(C)[C@H]1/C=C/C(CO)O[C@@H]1O[C@H](CO)[C@@H](O)[C@H](O)[C@H]1O (some centres undefined),-2.41% (inactive),–,–
O=C(O[C@H]1[C@@H]2C=CO[C@@H](O[C@@H]3O[C@H](CO)[C@@H](O)[C@H](O)[C@H]3O)[C@@H]2[C@@]2(CO)O[C@@H]12)c1ccccc1,-6.96% (inactive),–,–
CN1CCN(C(=O)c2ccc3cc(CCNc4ncnc5ccc(C#N)cc45)ccc3c2)CC1,-2.38% (inactive),–,–
Nc1nc2c(c(N3CCNCC3)n1)CCC1=C2[C@@H]2CCCC[C@@H]2O1,-4.38% (inactive),–,–
C=CC1C(OC2OC(CO)C(O)C(O)C2O)OC=C(C(=O)OC)C1CC(=O)OCC1C(C)C(O)CC1C(CO)COC(=O)CC1C(C(=O)O)=COC(OC2OC(CO)C(O)C(O)C2O)/C1=C\C (centres undefined),-19.3% (inactive),–,–
Oc1ccc2nc(CN3CCC(Cc4ccccc4F)CC3)[nH]c2c1,-12% (inactive),–,–
Cc1noc(=O)c2ccc(NC(=O)C(O)(CC(C)(C)c3cccc4c3OCC4)C(F)(F)F)cc12 (centres undefined),-1.29% (inactive),–,–
CC(C)S(=O)(=O)N[C@H]1CCOC[C@@H]1c1ccc(-c2ccc(C#N)s2)cc1,-6.39% (inactive),–,–
C=C(C(=O)O)[C@H]1C[C@]2(C)[C@@H](O)CC[C@]23O[C@H]1C[C@@H]3C,-13.7% (inactive),–,–
O=C(O)CCCCCC[C@H]1C(=O)NC(=O)N1CC[C@@H](O)C1CCCCC1,-5.35% (inactive),–,–
COc1cc(C(=O)OC[C@H]2O[C@@H](Oc3ccccc3/C=C/C(=O)O)[C@H](O)[C@@H](O)[C@@H]2O)cc(OC)c1OC,0.074% (inactive),–,–
C=CC(C)(C)c1[nH]c2cc3c(cc2c1CC1NC(=O)C2=CCCN2C1=O)C=CC(C)(C)O3 (centres undefined),-5.01% (inactive),–,–

SMILES,max response,Potency,outcome
C/C=C/C=C/C(O)=C1\C(=O)[C@]2(C)C3C(C(=O)CC/C=C/C)=C(O)C4(C)C1[C@]1(C)O[C@@]4(O)[C@@]3(C)O[C@@]12O,1.07% (inactive),–,–
COc1ncc2cc(C(=O)Nc3cc(C(=O)NCc4cccc(Cl)c4)ccc3Cl)c(=O)[nH]c2n1,-0.237% (inactive),–,–
CC(=O)O[C@H]1CC[C@@]2(C)C(CC[C@@H](C)[C@]23Cc2c(O)cc4c(c2O3)CN([C@@H](CCC(=O)O)C(=O)O)C4=O)C1(C)C (some centres undefined),2.49% (inactive),–,–
N#Cc1cc(F)cc(-c2nc(-c3ccccn3)no2)c1,-10.9% (inactive),–,–
CC1=C2C(O)C(=O)OC(c3ccoc3)C2(C)CCC1O (centres undefined),3.37% (inactive),–,–
CC1=CC(=O)[C@]2(O[C@@H]3O[C@@H](C)[C@H](O)[C@@H](O)[C@H]3OC(=O)/C=C/c3ccccc3)C=CO[C@@H](O[C@@H]3O[C@H](CO)[C@@H](O)[C@H](O)[C@H]3O)[C@H]12,–,–,inactive
OCc1ccc(O[C@@H]2O[C@H](CO)[C@@H](O)[C@H](O)[C@H]2O)cc1,2.54% (inactive),–,–
Cc1cc(C)c(CNC(=O)c2cc(-c3ccc(CN4CCOCC4)cc3)cc3c2cnn3C2CCCC2)c(=O)[nH]1,-0.531% (inactive),–,–
CC1(C)CC[C@]2(C(=O)O[C@@H]3O[C@H](CO)[C@@H](O)[C@H](O)[C@H]3O)CC[C@]3(C)C(=CCC4[C@@]5(C)CC[C@H](O[C@@H]6O[C@H](C(=O)O)[C@@H](O)[C@H](O)[C@H]6O)C(C)(C)C5CC[C@]43C)C2C1 (some centres undefined),-3.14% (inactive),–,–
COC(=O)C12C(=O)C(C)=C(O)C1(C)C(C)=CC1C3(CO)CCC(O)C(C)(C)C3CCC12C (centres undefined),-3.91% (inactive),–,–
CCC(C)C1NC(=O)C2CCCN2C(=O)C(NC(C)=O)C(C)OC(=O)C(Cc2ccc(OC)cc2)N(C)C(=O)C2CCCN2C(=O)C(C(C)C)NC1=O (centres undefined) (Ac-TPIVP[NMeY](Me); ester 1-C; configuration not given here),–,–,inactive
O=C1NC(Cc2c[nH]c3ccccc23)C(=O)NC1Cc1cnc[nH]1 (centres undefined),3.67% (inactive),–,–
Cc1cc(NC(=O)Nc2ccc(F)c(F)c2)n(-c2ccccc2)n1,-11% (inactive),–,–
CC1(C)CCCC2(C)C1CC(=O)C13CC(CCC12)C(O)(CO)C3 (centres undefined),2.51% (inactive),–,–
COc1cc(/C=C/C=O)cc(OC)c1O[C@@H]1O[C@H](CO)[C@@H](O)[C@H](O)[C@H]1O,-71.2% (inactive),–,–
O=C(/C=C/c1ccccc1)OC[C@]12O[C@H]1[C@@H](O)[C@@H]1C=CO[C@@H](O[C@@H]3O[C@H](CO)[C@@H](O)[C@H](O)[C@H]3O)[C@@H]12,–,–,inactive
O=S(=O)(c1ccccc1)c1cnc2c(N3CCNCC3)cccc2c1,-14.1% (inactive),–,–
COc1c(/C=C/C(C)(C)O)ccc2c1C(=O)OCc1cc(C)cc(O)c1O2,2.57% (inactive),–,–
C=C(C(=O)OC)C1C(O)CC2(C)C(O)CCC(=O)C2C1O (centres undefined),3.84% (inactive),–,–
